The nature of assay [1]: NCI Yeast Anticancer Drug Screen. Data for the rad50 strain (AID 155).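 Also: 0% = growth of vehicle-only cultures of the same strain.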 The conditions noted are these: S. cerevisiae rad50 strain growth inhibition, stronger effect = higher value. The method in brief: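 A DNA repair-deficient yeast mutant serves as the test organism; compound-induced growth inhibition is calculated against vehicle-treated cells.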
Assay [2] is described as follows: NCI Yeast Anticancer Drug Screen. Data for the mec2-1 strain (AID 157). Conditions: S. cerevisiae mec2-1 strain, stronger effect = higher value. The method in brief:
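Cells of the genetically defined mec2-1 yeast strain are incubated with test compound. Inhibition of growth is calculated against vehicle-treated controls.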

Assay [3] is described as follows: NCI Yeast Anticancer Drug Screen. Data for the sgs1 mgt1 strain (AID 161).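 Also: 0% = growth of cultures given vehicle only.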 Conditions: S. cerevisiae sgs1 mgt1 strain, stronger effect = higher value. The method in brief: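 Read-out: growth inhibition vs vehicle controls. Cells: mutant yeast strain deficient in DNA damage repair.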
Assay [4] in a line: NCI Yeast Anticancer Drug Screen. Data for the cln2 rad14 strain (AID 165).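 Also: 0% = growth equal to vehicle treated cultures.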 Conditions: S. cerevisiae cln2 rad14 strain, stronger effect = higher value. The gist of the method: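 The screen exposed genetically defined yeast (cln2 rad14) to test compounds and scored growth inhibition relative to vehicle-treated controls.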
Assay [5] is described as follows: NCI Yeast Anticancer Drug Screen. Data for the bub3 strain (AID 167). Conditions: S. cerevisiae bub3 mutant strain, stronger effect = higher value. The method in brief:
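Inhibition values come from growth of compound-treated mutant yeast normalised to vehicle-treated controls.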

The nature of assay [6]: NCI Yeast Anticancer Drug Screen. Data for the mlh1 rad18 strain (AID 175). Conditions: S. cerevisiae mlh1 rad18 strain growth inhibition, stronger effect = higher value. The gist of the method:
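Compound-treated yeast growth, normalised to vehicle controls. Strain bears defined DNA repair mutations.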

[7] abbreviates: at 5.0 µM (retest, dose inferred, filed as 0.5).
[8] abbreviates: at 50.0 µM (retest, dose inferred, filed as 5.0).

Several values for one entry are separate records, joined by “and”; a condition that tells them apart may be missing. Identical values can stand only once. The panel holds about 79,000 compounds, 15% with a hit somewhere; the sample as a whole holds those more often. Where a structure was tested more than once in an assay, its records may differ in their call. Activity calls are given as the source filed them. Rule as the data show it: active = growth inhibition above about 70%; inactive = the rest.

In the case of `Nc1nc(=S)c2ncn(C3OC(CO)C(O)C3O)c2[nH]1` (configuration not stated), the growth inhibition is 79% (active) in assay [1] (setting [7]); 5% (inactive) in assay [1] (setting [8]); 12.5% (inactive) and 38.5% (inactive) in assay [1] (at 50.0 µM); 97% (active) in assay [2] (setting [7]); 6% (inactive) in assay [2] (setting [8]); 0.4% (inactive) and 92.5% (active) in assay [2] (at 50.0 µM). The growth inhibition in assay [3] (setting [7]) was 66% (inactive); in assay [3] (setting [8]), 26% (inactive); in assay [3] (at 50.0 µM), -3.7% (inactive) and -8.45% (inactive); in assay [4] (setting [7]) it was 49% (inactive); in assay [4] (setting [8]), 9% (inactive); in assay [4] (at 50.0 µM), 4.9% (inactive) and 96.8% (active). The growth inhibition was 99% (active) in assay [5] (setting [7]); 14% (inactive) in assay [5] (setting [8]); -4.2% (inactive) and 98% (active) in assay [5] (at 50.0 µM); 94% (active) in assay [6] (setting [7]); 52% (inactive) in assay [6] (setting [8]); -11.9% (inactive) and 97.5% (active) in assay [6] (at 50.0 µM).

Turning to `COc1nc(NC2OC(CO)C(O)C(O)C2O)c(Cl)c(=O)n1C` (configuration not stated), the growth inhibition in assay [1] (setting [7]) is 1% (inactive); in assay [1] (setting [8]), 5% (inactive); in assay [1] (at 50.0 µM), 17.7% (inactive); in assay [2] (setting [7]) it was 3% (inactive); in assay [2] (setting [8]), 0% (inactive); in assay [2] (at 50.0 µM) it was 74.5% (active). The growth inhibition in assay [3] (setting [7]) is 2% (inactive); in assay [3] (setting [8]), -2% (inactive); in assay [3] (at 50.0 µM), 87.3% (active); in assay [4] (setting [7]), 1% (inactive); in assay [4] (setting [8]), 3% (inactive); in assay [4] (at 50.0 µM), 69.3% (inactive). The growth inhibition in assay [5] (setting [7]) is -1% (inactive); in assay [5] (setting [8]), -2% (inactive); in assay [5] (at 50.0 µM) it was 71.2% (active); in assay [6] (setting [7]) it was -1% (inactive); in assay [6] (setting [8]) it was -3% (inactive); in assay [6] (at 50.0 µM), 88.9% (active).

Regarding `C/C(N=NC(=S)N1CCCCCC1)=C1\C=CC=CN1O`, the growth inhibition was 17% (inactive) in assay [1] (setting [7]); 38% (inactive) in assay [1] (setting [8]); 72.9% (active) in assay [1] (at 50.0 µM); 12% (inactive) in assay [2] (setting [7]); 31% (inactive) in assay [2] (setting [8]); 74.2% (active) in assay [2] (at 50.0 µM). The growth inhibition is 14% (inactive) in assay [3] (setting [7]); 27% (inactive) in assay [3] (setting [8]); 68.4% (inactive) in assay [3] (at 50.0 µM); 19% (inactive) in assay [4] (setting [7]); 31% (inactive) in assay [4] (setting [8]); 30.6% (inactive) in assay [4] (at 50.0 µM). Further, the growth inhibition in assay [6] (setting [7]) is 24% (inactive); in assay [6] (setting [8]), 44% (inactive).

Consider `CC1OC(OC2CC(O)(C(=O)CO)Cc3c(O)c4c(c(O)c32)C(=O)c2ccccc2C4=O)CC(N)C1O` (configuration not stated), for which the growth inhibition is 87% (active) in assay [1] (setting [7]); 96% (active) in assay [1] (setting [8]); 87.8% (active) in assay [1] (at 50.0 µM); 62% (inactive) in assay [2] (setting [7]); 95% (active) in assay [2] (setting [8]); 91.1% (active) in assay [2] (at 50.0 µM). Also, the growth inhibition in assay [3] (setting [7]) is 86% (active); in assay [3] (setting [8]), 97% (active); in assay [3] (at 50.0 µM), 89.5% (active); in assay [4] (setting [7]) it was 57% (inactive); in assay [4] (setting [8]), 95% (active); in assay [4] (at 50.0 µM), 87.3% (active). Also, the results for the growth inhibition in assay [6] (setting [7]) and in assay [6] (setting [8]) were 77% (active) and 94% (active), respectively.

Regarding `CC(NNC(=S)N1CCN(c2ccccn2)CC1)c1nccc2ccccc12` (configuration not stated), the growth inhibition in assay [1] (setting [7]) is 26% (inactive); in assay [1] (setting [8]), 98% (active); in assay [1] (at 50.0 µM), 69.1% (inactive); in assay [2] (setting [7]) it was 51% (inactive); in assay [2] (setting [8]), 98% (active); in assay [2] (at 50.0 µM), 22.1% (inactive). Also, the growth inhibition in assay [3] (setting [7]) was 58% (inactive); in assay [3] (setting [8]), 99% (active); in assay [3] (at 50.0 µM), 1.8% (inactive); in assay [4] (setting [7]) it was 63% (inactive); in assay [4] (setting [8]) it was 98% (active); in assay [4] (at 50.0 µM), 8.35% (inactive). For the same compound, the growth inhibition in assay [6] (setting [7]) was 49% (inactive); in assay [6] (setting [8]), 98% (active).

`CN1C(c2ccccc2)CC(=NO)CC1c1ccccc1` (configuration not stated): the growth inhibition is 18% (inactive) in assay [1] (setting [7]); 58% (inactive) in assay [1] (setting [8]); 24.6% (inactive) and 93.9% (active) in assay [1] (at 50.0 µM); 1% (inactive) in assay [2] (setting [7]); 45% (inactive) in assay [2] (setting [8]); 6.35% (inactive) and 27.3% (inactive) in assay [2] (at 50.0 µM). Besides, the growth inhibition in assay [3] (setting [7]) was 6% (inactive); in assay [3] (setting [8]) it was 58% (inactive); in assay [3] (at 50.0 µM) it was 3.9% (inactive) and 82.2% (active); in assay [4] (setting [7]), -12% (inactive); in assay [4] (setting [8]), 20% (inactive); in assay [4] (at 50.0 µM) it was 5.8% (inactive) and 32.3% (inactive). The growth inhibition in assay [5] (setting [7]) was 7% (inactive); in assay [5] (setting [8]), 23% (inactive); in assay [5] (at 50.0 µM) it was -7.15% (inactive) and 62% (inactive); in assay [6] (setting [7]), -1% (inactive); in assay [6] (setting [8]), 41% (inactive); in assay [6] (at 50.0 µM), 30.4% (inactive) and 85.2% (active).

In the case of `CCCCCCCCCCCC(=O)CN1CCOCC1`, the growth inhibition is 34% (inactive) in assay [1] (setting [7]); 99% (active) in assay [1] (setting [8]); 98.9% (active) in assay [1] (at 50.0 µM); 25% (inactive) in assay [2] (setting [7]); 100% (active) in assay [2] (setting [8]); 99.8% (active) in assay [2] (at 50.0 µM). Moreover, the growth inhibition in assay [3] (setting [7]) is 47% (inactive); in assay [3] (setting [8]) it was 99% (active); in assay [3] (at 50.0 µM), 61.9% (inactive); in assay [4] (setting [7]), 39% (inactive); in assay [4] (setting [8]), 99% (active); in assay [4] (at 50.0 µM), 97.8% (active). Moreover, the growth inhibition is 87% (active) in assay [5] (setting [7]); 99% (active) in assay [5] (setting [8]); 99.7% (active) in assay [5] (at 50.0 µM); 31% (inactive) in assay [6] (setting [7]); 99% (active) in assay [6] (setting [8]); 99.2% (active) in assay [6] (at 50.0 µM).

Regarding `N#CC1Sc2ccccc2N1C(=O)OCc1ccccc1` (configuration not stated), the growth inhibition in assay [1] (setting [7]) is 7% (inactive); in assay [1] (setting [8]) it was 86% (active); in assay [1] (at 50.0 µM) it was 90.1% (active); in assay [2] (setting [7]), 4% (inactive); in assay [2] (setting [8]), 86% (active); in assay [2] (at 50.0 µM), 86.8% (active). Further, the growth inhibition was 11% (inactive) in assay [3] (setting [7]); 89% (active) in assay [3] (setting [8]); 94% (active) in assay [3] (at 50.0 µM); 11% (inactive) in assay [4] (setting [7]); 82% (active) in assay [4] (setting [8]); 81.2% (active) in assay [4] (at 50.0 µM). Further, the growth inhibition in assay [5] (setting [7]) was 20% (inactive); in assay [5] (setting [8]), 91% (active); in assay [5] (at 50.0 µM), 93.5% (active); in assay [6] (setting [7]) it was 9% (inactive); in assay [6] (setting [8]), 90% (active); in assay [6] (at 50.0 µM), 91.8% (active).
